Source: PubChem BioAssay
GRK2 aptamer HTS – inhibitors of human GRK2 displacing RNA aptamer. bead flow cytometry, FAM-aptamer displacement from GRK2. inhibition of aptamer binding, % at 10 µM. 0.59% of 330,000 active. AID 488847;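 active = inhibition of aptamer binding above 40%, roughly 3 SD of noise, on plates passing a quality check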;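 note: median bead fluorescence of bound FAM aptamer so fluorescent compounds give negative values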
Target sequence (P25098 whole entry, looked up): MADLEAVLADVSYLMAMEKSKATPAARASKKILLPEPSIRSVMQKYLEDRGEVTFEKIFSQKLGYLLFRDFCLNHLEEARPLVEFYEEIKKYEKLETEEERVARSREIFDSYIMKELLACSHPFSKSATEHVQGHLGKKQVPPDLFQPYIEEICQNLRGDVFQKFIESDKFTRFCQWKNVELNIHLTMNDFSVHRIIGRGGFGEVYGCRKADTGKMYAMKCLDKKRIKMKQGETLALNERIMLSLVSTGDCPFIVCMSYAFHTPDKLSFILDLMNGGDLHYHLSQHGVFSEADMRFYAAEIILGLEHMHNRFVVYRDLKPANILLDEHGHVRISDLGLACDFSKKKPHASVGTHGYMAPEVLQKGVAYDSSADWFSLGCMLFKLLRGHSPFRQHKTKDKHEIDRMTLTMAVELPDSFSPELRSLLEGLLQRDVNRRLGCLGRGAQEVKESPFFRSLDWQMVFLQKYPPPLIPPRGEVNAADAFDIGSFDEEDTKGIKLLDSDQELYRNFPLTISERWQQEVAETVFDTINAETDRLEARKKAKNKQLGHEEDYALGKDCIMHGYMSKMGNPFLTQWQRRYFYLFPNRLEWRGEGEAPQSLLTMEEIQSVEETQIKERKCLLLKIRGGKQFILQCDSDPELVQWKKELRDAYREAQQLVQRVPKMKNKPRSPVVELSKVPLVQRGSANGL
MEKK2 WT-MEK5 – raises or lowers MEK5 binding to wildtype human MEKK2 PB1 domain | bead flow cytometry, Alexa488-MEK5 binding to MEKK2 WT; actives lie on both sides | binding response (% of control), % at 10 µM | 1.1% of 290,000 active | AID 1531; in the data active = binding response below about 67% or above about 130%
MEKK3 PB1 HTS – raises or lowers MEK5 binding to the human MEKK3 PB1 domain; binding response (% of control), % at 10 µM; 1.4% of 290,000 active; bead-based flow cytometry, Alexa488-MEK5 binding to MEKK3; actives lie on both sides; 0 = blocked by unlabeled MEK5, 100 = vehicle; AID 1529;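 active = binding response more than 3 SD above or below the average of its plate-row segment, actives on both sides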;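 note: Alexa488 bead fluorescence after subtracting the streptavidin-only scavenger bead signal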
B2AR ag – agonists of human beta-2 adrenergic receptor inducing internalization; response, % (test concentration not listed); 0.43% of 340,000 active; Am2.2-beta2AR cells, FAP receptor internalization, flow cytometry; P07550;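 active = response above a set limit, near 3 SD of response in nonfluorescent compounds, cut at about 42% in these data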
MEKK2mut PB1 HTS – signal of MEK5 binding to mutant human MEKK2 PB1 domain. bead flow cytometry, Alexa488-MEK5 binding to MEKK2 mutant. percent response, % at 10 µM. 0.35% of 290,000 active; in the data active = percent response above about 24%, passing the limit was not always enough
MEKK2wt confirm – raises or lowers MEK5 binding to wildtype human MEKK2, retest | AID 1892 | 2.4% of 5,900 active | bead flow cytometry, Alexa488-MEK5 binding to MEKK2 WT; actives lie on both sides | binding response (% of control), % at 10 µM | shares compounds with MEKK3 PB1 HTS; in the data active = binding response below about 16% or above about 210%; inactive = in between
MEKK2mut-MEK5 – signal of MEK5 binding to mutant human MEKK2, retest; bead flow cytometry, Alexa488-MEK5 binding to MEKK2 mutant; AID 1893; 2% of 5,900 active; shares compounds with MEKK3 PB1 HTS; percent response, % at 10 µM; in the data active = percent response mostly above about 71%, no sharp cut-off; inactive = mostly below about 38%;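 note: higher means compound restores mutant binding toward wildtype level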
MEKK3 confirm – MEKK3-MEK5 PB1 inhibition, single concentration confirmation | bead flow cytometry, Alexa488-MEK5 binding to MEKK3; active compounds read low | 1.8% of 5,900 active | binding response (% of control), % at 10 µM | shares compounds with MEKK3 PB1 HTS;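 active = binding response below 72% of control, or above a set upper limit, though filed actives all read lower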;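 note: 100% = DMSO only wells and 0% = binding blocked by excess unlabeled MEK5; lower values mean stronger disruption of MEK5 binding to MEKK3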
Starred values were filed as active, the others as inactive; i = inactive; · = not tested or not shown; ! = not active in a repeat; [ ] = remark or other dose. Only some compounds are listed: those with a hit (about 2.9% of all), similar ones and a draw of the others.

SMILES	GRK2 aptamer HTS	MEKK2 WT-MEK5	MEKK3 PB1 HTS	B2AR ag	MEKK2mut PB1 HTS	MEKK2wt confirm	MEKK2mut-MEK5	MEKK3 confirm
O=C(N/N=C/c1ccc(OC(=O)c2ccc([N+](=O)[O-])cc2)cc1)c1cccnc1	0	93	97	3	-1	·	·	·
CC(C)C(=O)N1CCN(c2ccccc2NC(=O)c2ccco2)CC1	0	92	100	-10	-9	·	·	·
COc1cccc(CC2(CO)CCCN(C/C=C/c3ccccc3OC)C2)c1 (configuration not stated)	0	115	103	-4	3	·	·	·
CN(C)CCCN1c2ccccc2Sc2ccc3ccccc3c21	·	·	·	18	·	·	·	·
Cc1ccn2cc(CNS(=O)(=O)c3ccc4ccccc4c3)nc2c1	3	103	101	0	2	·	·	·
CCN(CC)c1ccc(/C=N/NC(=O)CN2CCCc3ccccc32)cc1	3	101	139*	16	-1	96	-6	100
Cc1ccc(C)c2[nH]c(=O)c(CN(CC3CCCO3)C(=S)NCc3ccco3)cc12 (configuration not stated)	0	116	129*	2	29	101	5	104
COc1ccc2c(c1)CN(C)S(=O)(=O)c1ccccc1-2	5	·	·	2	·	·	·	·
O=C(OCC(O)C(O)C(O)C(SCc1ccccc1)SCc1ccccc1)c1ccccc1 (configuration not stated)	·	·	·	1	·	·	·	·
Cc1ccc(/C=N/NS(=O)(=O)c2ccc([N+](=O)[O-])cc2)o1	·	106	134*	-2	1	107	4	101
COc1ccc(C(=O)CSc2nc(-c3ccccn3)nc(C)c2Cl)cc1	2	114	128*	-3	23	107	6	104
CCCCC(=O)NCCNc1nc2c(c(=O)n(C)c(=O)n2C)n1Cc1ccccc1	0	2.0*[inhibitor]	2.0*[inhibitor]	-4	-14	109	5	104
COC(=O)c1cc(Br)ccc1OC(=O)c1cccnc1	1	0.0*[inhibitor]	0.0*[inhibitor]	3	-17	102	1	100
N#CC(C#N)=C1C=CC=CN1/C(=C\c1ccco1)C(=O)c1ccc(Br)cc1	0	106	137*	75*	1	100	-2	102
Cc1cccc(N2CCN(C(=O)c3ccc(-n4cncn4)c([N+](=O)[O-])c3)CC2)c1C	2	104	99	-6	4	·	·	·
CNC(=O)c1ccc(=O)n(Cc2cccc(C(F)(F)F)c2)c1	1	95	106	-12	-4	·	·	·
Cc1ccc(NC(=O)COC(=O)C2CC2(Cl)Cl)cc1C (configuration not stated)	0	95	97	2	-5	·	·	·
Cc1cccc(NC(=O)c2ccccc2OCC(=O)N2CCCC2)c1C	1	100	102	·	1	·	·	·
CCN1/C(=C/c2ccc3cc(C)ccc3[n+]2CC)Sc2cc(C)c(C)cc21	·	37*	44*[inhibitor]	i	13	33	-23	58*
CCN(CC)CCN(C(=O)c1ccc2ccccc2c1)c1nc2cc3c(cc2s1)OCO3	6	135*	105	-2	21	116	5	100
COc1ccc(Cl)cc1N(C(=O)Nc1cccc(Cl)c1)C1=NCC(C)S1 (configuration not stated)	3	108	129*	6	0	108	2	106
Oc1ccc(Cl)cc1CNCc1cccc2ccccc12	1	·	·	-2	·	·	·	·
CC12CCC(=O)N1C(C(=O)N1CCN(S(=O)(=O)c3ccc(Br)cc3Cl)CC1)CS2 (configuration not stated)	0	·	·	-12	·	·	·	·
Cc1ccc(C(=O)OCN2C(=O)c3ccccc3C2=O)o1	0	·	·	5	·	·	·	·
O=[N+]([O-])c1ccc(O)c(C=Nc2ccc3c(c2)OCCO3)c1	2	99	142*	-2	1	97	-6	100
SMILES	GRK2 aptamer HTS	MEKK2 WT-MEK5	MEKK3 PB1 HTS	B2AR ag	MEKK2mut PB1 HTS	MEKK2wt confirm	MEKK2mut-MEK5	MEKK3 confirm
COc1ccc(C2=NN(S(C)(=O)=O)C(c3ccc4nccnc4c3)C2)cc1 (configuration not stated)	0	·	1.0*[inhibitor]	-5	-3	98	1	99
CCN(CC)C(=O)COc1c(-c2ccco2)oc2ccccc2c1=O	2	99	96	-24	4	·	·	·
Cc1nn(C)c(C(=O)Sc2cccc(Cl)c2)c1[N+](=O)[O-]	0	115	133*	10	28	97	-6	97
O=C(c1ccc2c(c1)OCCO2)C1CCN(C(=O)Nc2ccccc2F)CC1	0	103	100	-3	5	·	·	·
Cc1ccc(NC(=O)CSc2nnc(C3CC3)n2C)cc1S(=O)(=O)N1CCCCC1	4	·	·	-11	·	·	·	·
Cc1ccc(S(=O)(=O)NCc2ccccc2)cc1C(=O)N(C)Cc1ccc(F)cc1	0	107	100	-5	7	·	·	·
CCCCC(=O)N(c1ccc(C)c(C)c1)C1C=CS(=O)(=O)C1 (configuration not stated)	0	-7.0*[inhibitor]	1.0*[inhibitor]	9	-22	99	-5	101
COc1cc2c(cc1NC(=O)Nc1ccc(C)cc1)oc1ccccc12	1	141*	113	11	24*	132	-1	95
COc1cccc(CNC(=O)COC(=O)C2CC3CCCC(C2)C3=O)c1 (configuration not stated)	3	·	·	-4	·	·	·	·
O=Cc1ccc(-c2nc3ccccc3s2)o1	2	97	95	0	-4	·	·	·
Fc1ccc(CSc2nnc3ccc(-c4ccncc4)nn23)cc1	0	115	127	-11	190*	97	-2	101
Cc1ccccc1NC(=O)COC(=O)C1(C)CC1(Cl)Cl (configuration not stated)	1	1.0*[inhibitor]	2.0*[inhibitor]	-2	-20	93	-10	89
COc1ccc(Oc2ccc(C(F)(F)F)cc2NC(=O)c2ccc(F)cc2)cc1	0	122	133*	-12	28	102	-8	97
CCn1c(CC(=O)Nc2ccccc2)nnc1SCC(=O)Nc1nnc(C)s1	1	93	96	2	-1	·	·	·
